aDG glyco act = increases alpha dystroglycan glycosylation; 360,000 compounds, 0.22% hits; Pro5-aDG cells, alpha-DG glycosylation AlphaScreen (IIH6); 0% Pro5, 100% B10-LARGE cell signal; AID 624168; activation, % at 10 µM;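 active = activation of at least 8% versus controls, or a plate z-score of at least 8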;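 also: Pro5 are CHO cells carrying HIG-tagged alpha-DG that lacks glycosylation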
FAS TE block = blocks the thioesterase domain of human fatty acid synthase. P49327. recombinant FAS-TE, OMFH fluorogenic substrate, fluorescence endpoint. 360,000 compounds, 0.67% hits. inhibition, % at 15 µM;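 active = compounds whose normalised, plate-corrected inhibition of enzyme fluorescence in the single-dose primary screen is 50% or more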;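 also: 0% = DMSO with enzyme and 100% = substrate without enzyme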
CRFBP-R2 block = CRF-BP/CRF-R2 complex antagonism; HEK293 CRF-R2/CRF-BP, CRF-induced calcium fluorescence; AID 588475; inhibition, % at 11.8 µM; 350,000 compounds, 0.59% hits;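 active = inhibition of the ligand-induced calcium signal above about 50% at the single tested concentration, limit read from the data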
Cardio protect = myocardial damage modulation in H9c2 cells; protection from H2O2 cell death, % at 20 µM; H9c2 cardiomyocytes, H2O2 injury protection, ATPLite, 2 h; 360,000 compounds, 0.63% hits; AID 588492;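 active = compounds giving at least 50% protection of heart cells from peroxide-induced death in the single-dose screen, raw or plate-pattern-corrected value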;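 also: 0% = DMSO wells with peroxide and 100% = DMSO wells without peroxide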
CRFBP-R2 agonist = CRF-BP/CRF-R2 complex agonism; 350,000 compounds, 0.46% hits; AID 588473; HEK293 CRF-R2/CRF-BP, calcium dye fluorescence (FLIPR); percent of saturating CRF peptide response; activation, % at 13.2 µM;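 active = activation of at least 50%, plus an integration ratio under a set limit after plate pattern correction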;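 also: plate controls were neutral control wells without compound for no effect and CRF at EC100 for full effect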
PfGluPho inh = PfG6PD (Plasmodium falciparum) enzyme inhibition. PfGluPho enzyme, NADPH resazurin-diaphorase fluorescence. inhibition, % at 20 µM. 350,000 compounds, 0.78% hits. AID 504690;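 active = inhibition reaching at least a set limit at 20 µM in the primary screen, cut at about 59% in these data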;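 also: 0% = DMSO wells with substrate and 100% = DMSO wells lacking glucose-6-phosphate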
aDG glyco conf = confirmation of alpha dystroglycan glycosylation activators. shares compounds with aDG glyco act. Pro5-aDG cells, alpha-DG glycosylation, IIH6 AlphaLISA; scaled to LARGE-overexpressing B10 cells as 100%. activation, % at 10 µM (by protocol). 600 compounds, 17% hits;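 active = activation of at least 7% in one or more replicates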;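 also: cells exposed to compound for two days before detection; 0% = DMSO-treated Pro5 cells and 100% = DMSO-treated B10-LARGE cells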
* hit, by the source's call; . = not tested or not shown. In the library only some 3.2% were active in any assay of this set; here they are far more common.

SMILES	aDG glyco act	FAS TE block	CRFBP-R2 block	Cardio protect	CRFBP-R2 agonist	PfGluPho inh	aDG glyco conf
CCN(CC)C(=O)c1ccc(Nc2nnc(-c3ccc(O)cc3)c3ccccc23)cc1	0	0	5	12	0	-23	.
Cc1cc(=O)oc2cc(OCC(=O)N3CCc4ccccc4C3)ccc12	4.2*	39	2	5	0	-4	1
O=C(Nc1cccc2ccccc12)c1ccc([N+](=O)[O-])s1	12*	2	-7	-10	0	3	5.7*
Cc1ccc(S(=O)(=O)c2c(N)n(Cc3ccco3)c3nc4ccccc4nc23)cc1	17*	5	-7	1	33	23	0
COc1ccc(CNc2ncnc3sccc23)cc1	2	1	1	-22	0	3	.
C=CCNC(=S)NNC(=O)CCC(O)CCCCC (stereo unspecified)	8.4*	-5	-11	5	-1	18	2
CC1(C(=O)O)CCN1C(=O)COc1ccc(Cl)cc1 (stereo unspecified)	0	-10	.	5	.	.	.
Cc1ccc(S(=O)(=O)N2CCN=C2SC(C)c2ccccc2)cc1 (stereo unspecified)	0	19	11	-11	2	54	.
O=C(OCC(=O)N1CCCC1=O)C1COc2ccccc2O1 (stereo unspecified)	0	-1	12	4	-1	7	.
CCC(C)c1ccc(NC(=O)C/C(C)=N/NC(=O)c2cnccn2)cc1 (stereo unspecified)	0	-7	17	3	-1	0	.
O=C(CNC(=O)c1cccc(F)c1)N/N=C/c1ccc([N+](=O)[O-])s1	11*	-7	-6	-2	1	5	3
O=C(Nc1ccccc1N1CCOCC1)c1cc2ccccc2o1	0	16	-46	1	2	6	.
O=C(Nc1ccccc1)c1nc[nH]c1C(=O)Nc1ccccc1F	0	0	2	1	-2	-18	.
COc1ccc(-c2cc(-c3ccc(F)cc3)nc(N3CCN(C)CC3)n2)cc1	15*	22	-4	-23	0	21	0
CN1CCc2c(sc(NC(=O)c3ccc(S(=O)(=O)N4CCCC4)cc3)c2C(N)=O)C1	14*	-22	-36	10	28	-1	2
Cc1nn(C)c(C)c1/C=C/C(=O)c1ccc(Cl)cc1Cl	8.4*	-3	-11	-33	0	-11	2
O=C(O)/C=C/c1ccc([N+](=O)[O-])o1	0	-6	-3	-6	-2	-4	.
CN(C(=O)COC(=O)c1cc([N+](=O)[O-])ccc1N1CCCC1)C1CCS(=O)(=O)C1 (stereo unspecified)	0	3	1	4	-2	-4	.
C=CCn1c(C)cc(-c2csc(NC(=O)CCc3nc4ccccc4c(=O)[nH]3)n2)c1C	0	-5	-8	16	5	22	.
Cc1ccc(S(=O)(=O)N=Nc2c(O)[nH]c3ccccc23)cc1	0	-6	14	4	-1	-49	.
COc1ccc(Cl)cc1C(=O)NNC(=O)CSc1nnnn1C	0	-6	6	-2	-1	6	.
N#Cc1ccccc1S(=O)(=O)N1CCN(C(=O)[C@@H]2CCCN2C(=O)c2cccs2)CC1	0	-9	-3	-1	1	2	.
O=[N+]([O-])c1ccc(N=Nc2ncc[nH]2)cc1	0	1	3	-13	-1	12	.
CC(=O)Nc1ccc(NC(=O)CSCCc2ccccn2)cc1	4.5*	-8	5	1	-2	4	-1
Cc1nc2ccc3nc(NC(=O)c4ccc5c(c4)OCCO5)sc3c2s1	7.7*	0	-20	3	2	8	-1
SMILES	aDG glyco act	FAS TE block	CRFBP-R2 block	Cardio protect	CRFBP-R2 agonist	PfGluPho inh	aDG glyco conf
CC(=O)N1CCCc2cc(S(=O)(=O)N3CCC(C)CC3)ccc21	23*	-2	13	0	0	6	-1
CCCS(=O)(=O)NC(=O)C1(C)CCCN(C(=O)c2cc(OC)ccc2Br)C1 (stereo unspecified)	0	-8	.	-2	.	.	.
OC1(c2ccc(OC(F)F)cc2)CSC(=Nc2cccnc2)N1C1CC1 (stereo unspecified)	6.9*	0	-13	-31	2	3	0
CCCCc1c(-c2ccccc2OC)ncn1Cc1cccc(-c2ccccc2)c1	11*	6	.	.	.	.	1
Cc1ccccc1Nc1nc(N)nc(COC(=O)c2ccco2)n1	3.8*	-4	-9	0	1	2	1
O=C(NCCOc1ccccc1)C1C(=O)Nc2ccccc2C(=O)N1C1CCCCC1 (stereo unspecified)	0	.	.	.	.	.	.
O=C(CSCc1cccc(Br)c1)NC1CC1	5.3*	-4	-12	10	-5	18	0
CCn1nc(C)c([N+](=O)[O-])c1C(=O)NNC(=O)c1ccc(Cl)cc1	0	-6	8	-2	-3	9	.
O=[N+]([O-])c1cc(C2Nc3cccc4cccc(c34)N2)ccc1Cl	0	18	-4	-3	-2	32	.
CC/C(=N\NC(=O)C1CCCC1)c1ccc(Br)cc1	8.8*	0	-11	1	0	8	-1
O=C1SCCN1N=Cc1ccc([N+](=O)[O-])o1	7.2*	-5	-17	9	1	11	3.5*
CCOC(=O)C1C(C(=O)Nc2cccc(C(F)(F)F)c2)C1C(=O)NC(C)C (stereo unspecified)	0	-2	-25	-3	3	5	.
COc1ccc2cc(CN(C(=O)Nc3ccccc3)C3CCCC3)c(=O)[nH]c2c1	16*	11	-18	2	-1	0	-1
O=C(C1CCN(c2nnc(-n3cccc3)s2)CC1)N1CCN(c2cccc(C(F)(F)F)c2)CC1	8.0*	-2	-3	-16	0	-13	0
O=C(c1cc(COc2ccc3ncccc3c2)on1)N1CCC[C@H]1CO	5.5*	-6	-3	-21	0	4	0
Cc1ccc(NC(=O)c2ccc([N+](=O)[O-])s2)cc1S(=O)(=O)N1CCOCC1	9.0*	0	-1	-16	-1	6	6.1*
